Molecules are shown by their SMILES. Inconclusive results are not listed. The source made the active and inactive calls. The call rests on the fitted dose curve; in most records, active means well fitted inhibition curve with a large enough effect; inconclusive means small, poorly fitted or top-dose-only effect; inactive means flat fitted curve, though single readings scatter.

Holding throughout (test): qHTS profiling for inhibitors of Plasmodium falciparum proliferation (AID 504749); further: nearly all actives have a fitted effect of over 60% in size
Holding throughout (conditions): P. falciparum in erythrocytes, SYBR Green DNA, 72 h; series mostly up to 28.7 µM

For one assay, the system named is CP238. An outline of the steps: (§1)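 P. falciparum-infected erythrocytes (0.3% parasitemia, 2.5% hematocrit) incubated with compound 72 h at 37 C, 5% CO2. Parasite DNA detected by SYBR Green after lysis, overnight at room temperature; normalised to 0.29 uM artemisinin and DMSO.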
The test system of a further assay is CP247. Put shortly:
as §1

A further assay concerns CP250. Put shortly:
as §1

In a further assay the test system is CP252. Put shortly:
as §1

The next assay relates to CP256. Put shortly: as §1
The test system of another assay is CP260. Put shortly: as §1
A further assay deals with CP262. Put shortly:
as §1

A further assay has as its system CP265. An outline of the steps: as §1
Another assay has as its system CP266. Put shortly: as §1
In a further assay the test system is CP268. Put shortly: as §1
Potency means the concentration at half of the fitted maximal effect.

For `COc1ccccc1O`, the Potency result in the assay with CP238, with CP247, in the assay on CP250, with CP252, in the assay with CP256 and with CP260 was “inactive” in each case. Besides, the Potency entry in the assay with CP262, with CP265, in the assay with CP266 and with CP268 was “inactive” in each case.

As for `CCN(CC)CCNC(=O)c1cc(Cl)c(N)cc1OC`, the Potency result in the assay on CP238, in the assay with CP247, in the assay on CP250, in the assay on CP252, in the assay with CP256 and in the assay on CP260 was “inactive” in each case. Further, the Potency result in the assay on CP262, in the assay on CP265, with CP266 and with CP268 was “inactive” throughout.

In the case of `COc1cc(C(=O)N2CCOCC2)cc(OC)c1OC`, the Potency entry in the assay with CP238, in the assay with CP247, in the assay on CP250, in the assay on CP252, in the assay with CP256 and in the assay with CP260 was “inactive” in each case. The Potency entry in the assay on CP262, with CP265, in the assay with CP266 and in the assay on CP268 was “inactive” each time.

Take `NC(=O)NNc1ccccc1`: the Potency result in the assay with CP238, in the assay on CP247, in the assay on CP250, with CP252, with CP256 and in the assay on CP260 was “inactive” throughout. In addition, the Potency result in the assay with CP262, in the assay on CP265, in the assay on CP266 and in the assay on CP268 was “inactive” in each case.

Turning to `O=C1OC(OC(=O)c2cccnc2Nc2cccc(C(F)(F)F)c2)c2ccccc21` (stereo not given), the Potency result with CP238, in the assay on CP247, with CP250, with CP252, in the assay on CP256 and in the assay with CP260 was “inactive” throughout. In addition, the Potency entry in the assay with CP262, in the assay with CP265, in the assay on CP266 and in the assay with CP268 was “inactive” each time.

In the case of `CCCCc1ncc(/C=C(\Cc2cccs2)C(=O)O)n1Cc1ccc(C(=O)O)cc1`, the Potency entry with CP238, in the assay with CP247, in the assay with CP250, with CP252, in the assay on CP256 and in the assay on CP260 was “inactive” in each case. In addition, the Potency entry in the assay on CP262, with CP265, in the assay on CP266 and with CP268 was “inactive” throughout.

On to `O=c1cc[nH]c(=S)[nH]1`, for which the Potency result with CP238, in the assay with CP247, in the assay on CP250, with CP252, in the assay with CP256 and with CP260 was “inactive” throughout. Besides, the Potency result in the assay on CP262, in the assay on CP265, in the assay with CP266 and in the assay on CP268 was “inactive” throughout.

In the case of `OCC(O)CN1CCN(c2ccccc2)CC1` (stereo not given), the Potency entry with CP238, in the assay with CP247, in the assay on CP250, in the assay with CP252, with CP256 and with CP260 was “inactive” each time. For the same compound, the Potency result in the assay on CP262, in the assay on CP265, in the assay with CP266 and in the assay with CP268 was “inactive” in each case.

For `NC1CCN(c2cccc(Cl)n2)CC1`, the Potency result with CP238, with CP247, in the assay with CP250, in the assay on CP252, in the assay with CP256 and in the assay on CP260 was “inactive” each time. In addition, the Potency entry in the assay on CP262, in the assay on CP265, in the assay on CP266 and with CP268 was “inactive” throughout.

As to `CCCCN(CCCC)CC(O)c1cc(Cl)cc2c1-c1ccc(Cl)cc1/C2=C/c1ccc(Cl)cc1` (stereo not given), the Potency with CP238 was 28.2 nM (active); in the assay with CP247 it was 39.8 nM (active); with CP250, 28.2 nM (active); with CP252, 35.5 nM (active); with CP256, 79.4 nM (active); in the assay with CP260, 31.6 nM (active). Further, the Potency in the assay on CP262 was 33.8 nM (active); in the assay with CP265, 112 nM (active); in the assay with CP266 it was 135 nM (active); with CP268 it was 135 nM (active).

`Nc1ccc(S(=O)(=O)Nc2nccs2)cc1`: the Potency entry in the assay with CP238, in the assay with CP247, in the assay on CP250, in the assay with CP252, in the assay on CP256 and in the assay with CP260 was “inactive” in each case. Besides, the Potency entry in the assay on CP262, in the assay on CP265, in the assay with CP266 and with CP268 was “inactive” each time.

Regarding `O=C(CCCN1CCN(c2ccccn2)CC1)c1ccc(F)cc1`, the Potency entry in the assay with CP238, in the assay on CP247, with CP250, in the assay with CP252, with CP256 and in the assay with CP260 was “inactive” throughout. Further, the Potency result in the assay with CP262, with CP265, with CP266 and in the assay on CP268 was “inactive” each time.

As to `O=C(O)COc1nn(Cc2ccccc2)c2ccccc12`, the Potency entry with CP238, in the assay on CP247, in the assay on CP250, in the assay with CP252, in the assay with CP256 and with CP260 was “inactive” each time. For the same compound, the Potency entry in the assay on CP262, in the assay on CP265, in the assay with CP266 and with CP268 was “inactive” each time.

Consider `O=C1NS(=O)(=O)c2ccccc21`, for which the Potency entry with CP238, in the assay with CP247, with CP250, in the assay on CP252, with CP256 and with CP260 was “inactive” in each case. The Potency result with CP262, with CP265, in the assay on CP266 and in the assay with CP268 was “inactive” in each case.

For `NCC(=O)CCC(=O)O`, the Potency entry in the assay on CP238, in the assay on CP247, in the assay on CP250, with CP252, with CP256 and with CP260 was “inactive” each time. The Potency result in the assay on CP262, in the assay with CP265, in the assay with CP266 and in the assay on CP268 was “inactive” each time.

Take `COc1cc2[nH]c(=O)[nH]c(=O)c2cc1OC`: the Potency result in the assay with CP238, with CP247, in the assay with CP250, with CP252, in the assay on CP256 and in the assay with CP260 was “inactive” each time. Also, the Potency entry in the assay on CP262, in the assay on CP265, in the assay on CP266 and with CP268 was “inactive” throughout.

As to `Oc1cn2c(n1)Nc1ccc(Cl)c(Cl)c1C2`, the Potency entry in the assay with CP238, in the assay with CP247, in the assay on CP250, in the assay on CP252, in the assay with CP256 and in the assay with CP260 was “inactive” each time. Also, the Potency result in the assay on CP262, in the assay on CP265, in the assay on CP266 and in the assay with CP268 was “inactive” in each case.

Regarding `Cc1cccc(Nc2cc(Cl)nc(SCC(=O)O)n2)c1C`, the Potency entry in the assay on CP238, with CP247, in the assay with CP250, in the assay on CP252, in the assay with CP256 and in the assay on CP260 was “inactive” each time. The Potency result in the assay on CP262, in the assay with CP265, in the assay with CP266 and in the assay with CP268 was “inactive” each time.

Regarding `Cc1ncc(COP(=O)(O)O)c(C=O)c1O`, the Potency entry with CP238, in the assay with CP247, in the assay on CP250, with CP252, in the assay on CP256 and in the assay with CP260 was “inactive” throughout. Further, the Potency entry in the assay with CP262, in the assay on CP265, in the assay with CP266 and in the assay on CP268 was “inactive” throughout.

With `Nc1ccc(S(=O)(=O)NC(=O)c2ccccc2)cc1`, the Potency result with CP238, in the assay with CP247, in the assay with CP250, in the assay on CP252, in the assay with CP256 and in the assay on CP260 was “inactive” each time. The Potency result in the assay with CP262, with CP265, in the assay with CP266 and with CP268 was “inactive” each time.

As for `CC1(C)[C@@H]2CC[C@@]1(C)C(=O)C2`, the Potency entry in the assay on CP238, with CP247, with CP250, in the assay on CP252, in the assay on CP256 and in the assay on CP260 was “inactive” each time. For the same compound, the Potency result in the assay with CP262, in the assay with CP265, in the assay on CP266 and with CP268 was “inactive” throughout.

Take `C=Cc1c(C)c2cc3[nH]c(cc4nc(cc5nc(cc1[nH]2)C(C)=C5CCC(=O)O)C(CCC(=O)O)=C4C)c(C)c3C=C`: the Potency entry in the assay with CP238, with CP247, with CP250, in the assay with CP252, in the assay on CP256 and in the assay with CP260 was “inactive” in each case. Moreover, the Potency entry with CP262, with CP265, in the assay on CP266 and with CP268 was “inactive” throughout.

Regarding `Nc1ncnc2c1ncn2[C@@H]1O[C@H](CO)[C@@H](O)[C@H]1O`, the Potency result in the assay on CP238, with CP247, with CP250, in the assay on CP252, with CP256 and with CP260 was “inactive” in each case. In addition, the Potency result in the assay on CP262, in the assay with CP265, in the assay on CP266 and in the assay with CP268 was “inactive” each time.

On to `CCOC(=O)[C@H](CCc1ccccc1)N[C@@H](C)C(=O)N1C(=O)N(C)C[C@H]1C(=O)O`, for which the Potency result in the assay on CP238, in the assay on CP247, in the assay on CP250, in the assay with CP252, in the assay on CP256 and in the assay with CP260 was “inactive” each time. The Potency result in the assay on CP262, with CP265, in the assay with CP266 and in the assay with CP268 was “inactive” in each case.

For the origin of these results see PubChem BioAssay (NCATS).
